Measurements as given in PubChem BioAssay AID488794 (Sanford-Burnham Center for Chemical Genomics, 2010).
About 550 (55%) of roughly 1,000 compounds were called active. Rule as the data show it: active = inhibition above about 50%; inactive = the rest. So high a share suggests a set chosen from earlier hits. Only a sample is shown.

Assay: yeast-expressed human NALP3 blockade, retest – luminescence, single concentration, confirmation (AID 488794)
Settings: yeast expressing human NALP3, luminescence read-out; at 10 µM; hits give high values
For `Cc1ccc(OCc2nc3ccccc3n2C)cc1`, the inhibition was 57.2% (active).
With `O=[N+]([O-])/C=C/c1ccc2c(ccn2Cc2ccccc2)c1` the inhibition was 96.3% (active).
For `Cc1ccc(O)c(NC(=O)c2cc(-c3ccco3)on2)c1`, the inhibition was 63.7% (active).
For `COc1ccccc1OCc1nc2ccccc2s1`, the inhibition was 43.2% (inactive).
With `Cn1c(=NC(=O)c2ccco2)sc2cccc(F)c21` the inhibition was 34.1% (inactive).
In the case of `O=C(Nc1ccccc1Cl)/C(Cl)=C(\Cl)S(=O)c1ccccc1` (stereo unspecified), the inhibition was 74.7% (active).
In the case of `Cc1ccc(CSc2nsc(C)c2C#N)cc1`, the inhibition was 48.2% (inactive).
For `Cc1c(C(=O)N2CCCc3ccccc32)oc2ccccc12`, the inhibition was 47.9% (inactive).
With `CCc1cc(C(=O)Nc2nnc(C3CC3)s2)sc1C` the inhibition was 40.9% (inactive).
For `N#Cc1nc(Cc2ccccc2)oc1NCCc1ccccc1`, the inhibition was 36.6% (inactive).
For `CN=C1C=C/C(=N/N=c2\ccn(O)cc2C)C=C1C`, the inhibition was 57.2% (active).
With `CCc1noc(C)c1C(=O)Nc1nc2ccc(OC)cc2s1` the inhibition was 55.5% (active).
With `O=C(Oc1c(-c2ccco2)oc2ccccc2c1=O)c1cccnc1` the inhibition was 68.5% (active).
For `O=[N+]([O-])c1c(NCCO)cc(Sc2nc3ccccc3s2)c2nonc12`, the inhibition was 48% (inactive).
With `Cc1cc(C(=O)COc2ccc(Br)cc2F)c(C)n1C1CC1` the inhibition was 49.4% (inactive).
In the case of `CC(=O)[C@@]12O[C@@H]1C[C@H]1[C@@H]3CC[C@H]4C[C@@H](O)CC[C@]4(C)[C@H]3CC[C@@]12C`, the inhibition was 38.2% (inactive).
For `Cc1ccnc(Nc2nc3ccccc3s2)n1`, the inhibition was 27.6% (inactive).
With `Cc1ccc2cccc(S(=O)(=O)N3CCN(c4ccccc4F)CC3)c2n1` the inhibition was 47.8% (inactive).
With `COc1cc(N2C(=O)CSC2=S)cc(OC)c1OC` the inhibition was 35.6% (inactive).
In the case of `Cc1ccc(-c2nn(C(C)(C)C)c3ncnc(N)c23)cc1`, the inhibition was 63.2% (active).
For `O=[N+]([O-])c1cccc(/C=N/Nc2ncc(Br)cn2)c1`, the inhibition was 33.4% (inactive).
With `O=C(CSc1ncnc2c1oc1ccccc12)NC1CCCC1` the inhibition was 25.1% (inactive).
With `Fc1ccccc1-c1cc2cc3c(cc2cn1)OCO3` the inhibition was 39% (inactive).
In the case of `Cc1cc(C)nc(NC(=O)Nc2ccccc2C(F)(F)F)n1`, the inhibition was 34.8% (inactive).
With `Nc1c(-c2cccc(Cl)c2)cnn1-c1cccc([N+](=O)[O-])c1` the inhibition was 52.1% (active).
With `Cn1c(=O)c(C(=O)Nc2ncccn2)c(O)c2ccccc21` the inhibition was 60.2% (active).
For `O=C(NCc1ccc2c(c1)OCO2)c1c(O)nc2sccn2c1=O`, the inhibition was 38.4% (inactive).
In the case of `CC1(C)CCSC(/C=C/c2ccccc2)=N1`, the inhibition was 79.8% (active).
With `O=C(CSc1ccc(-c2ccc(-n3cccn3)cc2)nn1)Nc1ccc([N+](=O)[O-])cc1` the inhibition was 18.1% (inactive).
For `CCCNc1ncnc2sc(C)c(C)c12`, the inhibition was 36.4% (inactive).
With `Cc1ccc(OCc2nc(C#N)c(N3CCCC3)o2)cc1` the inhibition was 53.5% (active).
In the case of `O=C(COc1ccccc1F)Nc1nc(-c2ccccn2)cs1`, the inhibition was 37.1% (inactive).
With `CCCN(CC1CC1)C(=S)NC(=O)c1ccccc1Br` the inhibition was 38.8% (inactive).
In the case of `Cc1cccc(NC(=S)NC(=O)c2ccc(Br)o2)c1`, the inhibition was 65.7% (active).
For `C[C@@H]1C[C@@H]2O[C@H]2/C=C\C=C\C(=O)Cc2c(Cl)c(O)cc(O)c2C(=O)O1`, the inhibition was 66.2% (active).
For `CC(=NCc1ccc2c(c1)OCO2)C1=C(O)c2ccccc2C1=O`, the inhibition was 63.9% (active).
For `O=C1CSC(=S)N1c1ccc(O)cc1`, the inhibition was 59.4% (active).
For `CCN(CC)c1ccc(/C=N/Nc2nc(C)cc(C)n2)c(O)c1`, the inhibition was 63% (active).
For `O=C(Nc1ccc(Oc2ccccc2)cc1)c1ccco1`, the inhibition was 35.9% (inactive).
For `COc1ccccc1C(=O)Nc1ccc(NC(=O)c2ccco2)c(C)c1`, the inhibition was 32.3% (inactive).
For `CC(C)C(=O)N1CCN(CCN=CC2=C(O)CC(c3ccco3)CC2=O)CC1` (stereo unspecified), the inhibition was 62.1% (active).
With `CCOC(=O)c1c(C)[nH]c(C(=O)COc2ccc3c(c2)OCO3)c1C` the inhibition was 54.5% (active).
In the case of `CC(C)n1c(COc2ccccc2)nc2ccccc21`, the inhibition was 47.7% (inactive).
In the case of `CC(C)Sc1ncnc2c1cnn2-c1ccccc1`, the inhibition was 46.2% (inactive).
In the case of `O=C(CC(O)(C(F)(F)F)C(F)(F)F)Nc1ccc(Cl)c(Cl)c1`, the inhibition was 99.8% (active).
With `Cc1cc(C)c(/C=C2\C(=O)Nc3ccccc32)[nH]1` the inhibition was 36.6% (inactive).
For `CN(C)c1ccnc2sc(C(=O)c3ccccc3)c(N)c12`, the inhibition was 53.6% (active).
In the case of `Oc1ccc(Br)cc1/C=N/Nc1ccccn1`, the inhibition was 43.2% (inactive).
With `O=C(Nc1ccc2oc(-c3ccccc3F)nc2c1)c1ccco1` the inhibition was 71.3% (active).
For `Oc1c(Cl)cc(Cl)c(Cl)c1Cc1c(O)c(Cl)cc(Cl)c1Cl`, the inhibition was 98.5% (active).
In the case of `CCSc1nc2sc3c(c2c(=O)n1-c1ccc(C)cc1)CCN(C)C3`, the inhibition was 44.3% (inactive).
